Reference: PubChem BioAssay (NCATS)
Records with an inconclusive call do not appear. Where a call stands in place of a potency, no number is given. A number with no mark means an inactive call. Calls of active or inactive are those of the source. Calls follow the shape of the dose curve; as a rule, active = well fitted curve in the direction sought with a large enough effect; inconclusive = small, poorly fitted or top-dose-only effect, or another doubt; inactive = no such curve, though single readings can be large; an effect the other way counts as inactive or inconclusive. Square brackets hold non-standard residues; d marks the D form. Peptide text beside a SMILES is read from it. dPhe(4-Cl) = N[C@H](Cc1ccc(Cl)cc1)C(=O)O; d2Nal = N[C@H](Cc1ccc2ccccc2c1)C(=O)O; dCit = NC(=O)NCCC[C@@H](N)C(=O)O; d3Pal = N[C@H](Cc1cccnc1)C(=O)O

Tests used:
[1] = molecular target: Cellular tumor antigen p53 (Homo sapiens) (UniProt P04637); assay: Primary qHTS for small molecule compounds that upregulate eGFP-tagged delta133p53alpha (in N-terminal) cells. (AID 2060322); conditions: NCI-H358 eGFP-delta133p53alpha fluorescence, 24 h; activation: active compounds read high; also: nearly all actives have a fitted effect of over 75% in size; also: potency is read from the fitted curve at half-maximal effect;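 as to activation: cells pre-induced with doxycycline then dosed without doxycycline; series mostly up to about 56 µM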
Method in brief: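 NCI-H358 cells pre-induced 24 h with 10 ng/ml doxycycline for eGFP-delta133p53alpha, plated dox-free and exposed 24 h at 37C to titrated compounds. Fixed, Hoechst-stained; gated GFP peak intensity by laser scanning cytometry, normalized to DMSO (0%) and 57.5 uM 5-azacytidine (100%).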

[2] = molecular target: Aldehyde dehydrogenase, mitochondrial (Homo sapiens) (UniProt P05091); assay: qHTS for Inhibitors of the Aldehyde Dehydrogenase Family (ALDH2) Primary screen (AID 2061308); also: nearly all actives have a fitted effect of over 55% in size
[3] = molecular target: Retinaldehyde dehydrogenase 3 (Homo sapiens) (UniProt P47895); assay: qHTS for Inhibitors of the Aldehyde Dehydrogenase Family (ALDH1A3) Primary screen (AID 2061315)

Cellular tumor antigen p53 (Homo sapiens), sequence (P04637 whole entry, looked up): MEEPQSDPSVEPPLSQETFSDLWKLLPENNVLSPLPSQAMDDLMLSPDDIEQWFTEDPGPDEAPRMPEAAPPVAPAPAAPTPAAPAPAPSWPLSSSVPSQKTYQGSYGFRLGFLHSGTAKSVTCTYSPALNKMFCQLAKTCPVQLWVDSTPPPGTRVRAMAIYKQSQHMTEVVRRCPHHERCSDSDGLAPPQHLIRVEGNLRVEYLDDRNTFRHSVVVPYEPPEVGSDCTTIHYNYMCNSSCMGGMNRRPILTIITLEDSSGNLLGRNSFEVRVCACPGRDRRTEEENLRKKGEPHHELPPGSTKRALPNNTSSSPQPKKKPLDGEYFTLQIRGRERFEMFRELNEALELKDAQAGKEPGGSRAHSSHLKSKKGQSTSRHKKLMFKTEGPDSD

Compound | activation [1] | Potency [2] | Potency [3] | Potency [1] | activity change, negative = inhibition [2] | activity change, negative = inhibition [3]
C=C1CCC2C(C)(C)CC(=O)CC2(C)C1CCC(C)CCO (configuration not stated) | 6.25% | inactive | inactive |  |  | 
C[C@]12CCC[C@](C)(C(=O)O)C1[C@@H](O)[C@@H](O)C13CC(CCC12)C(CO)(O[C@@H]1O[C@H](CO)[C@@H](O)[C@H](O)[C@H]1O)C3 (some centres not stated) | -9.16% | inactive | inactive |  |  | 
CC(=O)C1=CCC2C3CC=C4CC(O)CC(O)C4(C)C3C(O)CC12C (configuration not stated) | 6.11% | inactive | inactive |  |  | 
CC(=O)N[C@H]1[C@H](O[C@H]2CC[C@@]3(C)C(CC[C@]4(C)C3CC=C3[C@@H]5CC(C)(C)CC[C@]5(C(=O)OC5OCC(O)C(O)C5O)CC[C@]34C)C2(C)C)O[C@H](COC2OC(C)C(O)C(OC3OC(C)C(O)C(O)C3O)C2O)[C@@H](O)[C@@H]1O (some centres not stated) | -26% | inactive | inactive |  |  | 
CC1(CO)CC2C(O)C3=C(CC(C)(O)C2C1)C(=O)OC3 (configuration not stated) | -12.2% | inactive | inactive |  |  | 
CC(C)C[C@H](NC(=O)[C@@H]1O[C@H]1C(=O)O)C(=O)NCCCCN=C(N)N | -8.33% | inactive | inactive |  |  | 
COc1ccc(C(=O)Nc2ncc(-c3ccc(C(=O)O)cc3)s2)cc1 |  | inactive | inactive | 10.7 µM (active) |  | 
CCOC(=O)N1c2ccc(C(F)(F)F)cc2C(N(Cc2cc(C(F)(F)F)cc(C(F)(F)F)c2)C(=O)OC)CC1CC (configuration not stated) | -4.3% | inactive | inactive |  |  | 
COc1cc(CCC2=NN=C(NC(=O)c3ccc(N4C[C@@H](C)N[C@@H](C)C4)cc3)C2)cc(OC)c1 | -0.333% | inactive | inactive |  |  | 
CN1CCc2cc3c(cc2C(=O)Cc2cc4c(cc2C1)OCO4)OCO3 | -8.04% | inactive | inactive |  |  | 
CC1=CC[C@]2(C(=O)O[C@@H]3O[C@H](CO[C@@H]4O[C@H](CO)[C@@H](O[C@@H]5O[C@@H](C)[C@H](O)[C@@H](O)[C@H]5O)[C@H](O)[C@H]4O)[C@@H](O)[C@H](O)[C@H]3O)CC[C@]3(C)C(CCC4[C@@]5(C)C[C@@H](O)[C@H](O)[C@@](C)(CO)C5CC[C@]43C)C2C1C (some centres not stated) | -13% | inactive | inactive |  |  | 
CC(=O)OC1CC2(C)C3=CCC4(C)C5C(O)C(O)C(C(C)C)C5(C)CCC4(C)C3CCC2C(C)(C)C1OC1OC(CO)C(O)C(O)C1O (configuration not stated) | -1.53% | inactive | inactive |  |  | 
CC(=O)C1(C)CCC2C3C=C(C)C4=CC(=O)CCC4(C)C3CCC21C (configuration not stated) | -17% | inactive | inactive |  |  | 
CC(=O)c1cc2c(cc1O)OC(C)(C)C=C2 | 14.3% | inactive | inactive |  |  | 
C=C1CCC2[C@@](C)(C(=O)O)CCC[C@@]2(C)[C@@H]1CCc1ccoc1 (some centres not stated) | 1.79% | inactive | inactive |  |  | 
CC1(C)CC[C@]2(C(=O)O[C@@H]3O[C@H](CO)[C@@H](O)[C@H](O)[C@H]3O)CC[C@]3(C)C(=CCC4[C@@]5(C)CC[C@H](O[C@@H]6O[C@H](C(=O)O)[C@@H](O[C@@H]7O[C@H](CO)[C@@H](O)[C@H](O)[C@H]7O)[C@H](O)[C@H]6O[C@@H]6O[C@H](CO)[C@@H](O)[C@H](O)[C@H]6O)C(C)(C)C5CC[C@]43C)C2C1 (some centres not stated) | -29.8% | inactive | inactive |  |  | 
CC1(C=O)CCCC2(C)C1CCC13CC(CO)C(CCC12)C3 (configuration not stated) | -9.92% | inactive | inactive |  |  | 
CCC(=O)OCC(=O)[C@@]1(OC(=O)CC)[C@@H](C)C[C@H]2[C@@H]3CCC4=CC(=O)C=C[C@]4(C)[C@@]3(F)[C@@H](O)C[C@@]21C | -5% | inactive | inactive |  |  | 
C=C1CC/C=C(/CO)C(=O)C[C@@H]2[C@@H]1CC2(C)C | 7.14% | inactive | inactive |  |  | 
O=C(Nc1ccccc1C(=O)Nc1ccc(CCO)cc1)c1ccc([N+](=O)[O-])cc1 | -29.5% | inactive | inactive |  |  | 
CC(C)(O)c1ccc2c(c1)C(=O)CC1[C@](C)(CO)CCC[C@]21C (some centres not stated) | 26.8% | inactive | inactive |  |  | 
CCC(C)/C=C(C)/C=C/C1=CC2=C(Cl)C(=O)C(C)(OC(C)=O)C(=O)C2=CN1CCCCC(N)C(=O)O (configuration not stated) | -16.8% | inactive | inactive |  |  | 
CC1(C)CC[C@]2(C(=O)O)CC[C@]3(C)C(=CCC4[C@@]5(C)C[C@@H](O)[C@H](O)C(CO)(CO)C5CC[C@]43C)C2[C@@H]1O (some centres not stated) | -9.16% | inactive | inactive |  |  | 
COc1cc(O)c(C(=O)CCc2ccc(O)cc2)c(O[C@@H]2O[C@H](CO)[C@@H](O)[C@H](O)[C@H]2O)c1 |  | inactive | inactive | 7.38 µM (active) |  | 
CCCCc1ccc(NS(=O)(=O)c2ccc(F)cc2)cc1 | -9.55% | inactive | inactive |  |  | 

Compound | activation [1] | Potency [2] | Potency [3] | Potency [1] | activity change, negative = inhibition [2] | activity change, negative = inhibition [3]
C[C@@H]1O[C@@H](OC(=O)Cc2ccccc2)[C@H](O)[C@H](O)[C@H]1O | 17% | inactive | inactive |  |  | 
CC(C)=CCC/C(C)=C/CCC1(C)Oc2c(c(O)cc3c2CN(C(CCC(=O)O)C(=O)O)C3=O)CC1O (configuration not stated) | -13.7% | inactive | inactive |  |  | 
CC(=O)N[C@H](Cc1ccc2ccccc2c1)C(=O)N[C@H](Cc1ccc(Cl)cc1)C(=O)N[C@H](Cc1cccnc1)C(=O)N[C@@H](CO)C(=O)N[C@@H](Cc1ccc(O)cc1)C(=O)N[C@H](CCCNC(N)=O)C(=O)N[C@@H](CC(C)C)C(=O)N[C@@H](CCCN=C(N)N)C(=O)N1CCC[C@H]1C(=O)N[C@H](C)C(N)=O (Ac-[d2Nal][dPhe(4-Cl)][d3Pal]SY[dCit]LRP[dA]-NH2) | 13% | inactive | inactive |  |  | 
C=CC1C(O[C@@H]2O[C@H](CO)[C@@H](O)[C@H](O)[C@H]2O)OC=C(C(=O)OC)C1Cc1nccc2c1[nH]c1ccccc12 (some centres not stated) | 19.6% | inactive | inactive |  |  | 
COC(=O)C[C@H]1C(C)(C)[C@H](OC(=O)C(C)C)C2CC3=C4CC(=O)O[C@@H](c5ccoc5)[C@]4(C)CCC3[C@@]1(C)C2=O (some centres not stated) | 11.6% | inactive | inactive |  |  | 
O=C(O)[C@H]1Cc2ccccc2CN1 | 6.21% |  |  |  | 6.47% [at 5.59 µM] | -14.2% [at 5.59 µM]
C=C(C)C1Cc2c(ccc3c2OCC(c2ccc(O)cc2O)C3)O1 (configuration not stated) | 32.1% | inactive | inactive |  |  | 
Cc1nc(Nc2n[nH]c3c2CN(C(=O)NC(CN(C)C)c2ccccc2)C3(C)C)c2sccc2n1 (configuration not stated) |  | inactive | inactive | 10.7 µM (active) |  | 
COc1ccc(/C=C/C(=O)O[C@@H]2[C@@H](O)[C@@H](O)[C@H](O[C@H]3[C@@H]4C=CO[C@@H](O[C@@H]5O[C@H](CO)[C@@H](O)[C@H](O)[C@H]5O)[C@@H]4[C@@]4(CO)O[C@@H]34)O[C@H]2C)cc1 | -16% | inactive | inactive |  |  | 
O=C1NC(Cc2c[nH]c3ccccc23)C(=O)NC1Cc1cnc[nH]1 (configuration not stated) | -5.36% | inactive | inactive |  |  | 
COc1cc(O)c2c(c1)C1=CC(O)C(O)CC1(C)OC2=O (configuration not stated) | 2.29% | inactive | inactive |  |  | 
CC(=O)OCC1=C[C@H](O)[C@@H]2C(C(=O)O)=CO[C@@H](O[C@@H]3O[C@H](CO)[C@@H](O)[C@H](O)[C@H]3O)[C@H]12 | 0.763% | inactive | inactive |  |  | 
CC(C)(O)[C@@H]1CC[C@]2(CO)[C@@H](O)CC[C@](C)(O)[C@H]2[C@@H]1O[C@@H]1O[C@H](CO)[C@@H](O)[C@H](O)[C@H]1O | 1.53% | inactive | inactive |  |  | 
COC(=O)CC(C)(O)CC(=O)OCc1ccc(O[C@@H]2O[C@H](CO)[C@@H](O)[C@H](O)[C@H]2O)cc1 (some centres not stated) | -5.34% | inactive | inactive |  |  | 
C=C1C(=O)O[C@@H]2[C@H]3C(C)=CC(=O)C3=C(C)[C@@H](OC(=O)/C(C)=C\C)[C@H](O)[C@@H]12 |  | inactive | inactive | 16.6 µM (active) |  | 
CC(C)(O)C1CCC2(C)CCCC(C)(O)C2C1 (configuration not stated) | 2.68% | inactive | inactive |  |  | 
CC(C)(C)[C@H](NC(=O)c1ccc(N)c(Cl)c1)C(=O)N1CCC[C@H]1C(=O)N[C@H](C#N)CC(=O)O | -7% | inactive | inactive |  |  | 
CC1OC(OC2C(C)OC(OC3C(OC(=O)C45CCC(C)(C)CC4C4=CCC6C7(C)CCC(OC8OC(C(=O)O)C(O)C(O)C8OC8OC(CO)C(O)C(OC9OC(C)C(O)C(O)C9O)C8O)C(C)(CO)C7CCC6(C)C4(C)CC5)OC(CO)C(O)C3O)C(O)C2O)C(O)C(O)C1O (configuration not stated) | 13.4% |  |  |  | -1.8% [at 11.2 µM] | -5.04% [at 11.2 µM]
COc1cc(C(=O)NC2CCN(C)CC2)ccc1Nc1ncc2c(n1)N(C1CCCC1)CC(F)(F)C(=O)N2C | 29.5% | inactive | inactive |  |  | 
CCC(CCO[C@@H]1O[C@H](CO[C@H]2OC[C@](O)(CO)[C@H]2O)[C@@H](O)[C@H](O)[C@H]1O)C(C)(C)O (some centres not stated) | -6.87% | inactive | inactive |  |  | 
C=CC(C)(O)C(O)CC1C(C)(O)C(O)C(O)C2C(C)(C)CCCC21C (configuration not stated) | -20.6% | inactive | inactive |  |  | 
CC1=COC(OC2OC(CO)C(O)C(O)C2O)C2C(CO)CC(OC(=O)/C=C/c3ccc(O)cc3)C12 (configuration not stated) | -9.16% | inactive | inactive |  |  | 
COC(=O)[C@]1(C)CCC[C@@]2(C)C(=O)CC[C@H]3C(=O)C=C(CC[C@@H]21)C3O (some centres not stated) | 1.53% | inactive | inactive |  |  | 
CC1=C(C)C(=O)OC(C(C)C2C(O)CC3C4C5OC5C5(O)CC(OC6OC(CO)C(OC7OC(C)C(O)C(O)C7O)C(O)C6O)CC(O)C5(C)C4CCC32C)C1 (configuration not stated) | -6.87% | inactive | inactive |  |  | 
